Screens as filed in PubChem.
G9a inh = G9a (human) methyltransferase inhibition. Potency, µM (series often up to 102 µM), without a hit: at the highest dose activity, negative = inhibition, hits mostly inhibitors. AID 504332. 350,000 tested, 8.8% active. G9a H3K9 monomethylation, AlphaScreen, 2 h. Q96KQ7; also: % is scaled to controls: 0 for no effect and ±100 for the full control effect; nearly all actives have a fitted effect of over 75% in size
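Quantitative HTS format: methyltransferase activity on a biotin-tagged H3K9 peptide is measured by AlphaScreen, using a rabbit anti-monomethyl-H3K9 antibody with streptavidin donor and anti-IgG acceptor beads. Final levels are 20 nM enzyme, 500 nM peptide, 20 uM SAM; 2 h RT.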
TDP1 inh = blocks human tyrosyl-DNA phosphodiesterase 1; Q9NUW8; recombinant TDP1, AlphaScreen DNA substrate cleavage; Potency, µM (series often up to 130 µM), for inactives: at the highest dose activity change, negative = inhibition, actives largely listed as inhibitors; 350,000 tested, 0.28% active; AID 485290; also: % is scaled to controls: 0 for no effect and ±100 for the full control effect; nearly all actives have a fitted effect of over 40% in size
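E. coli-derived human Tdp1, 1 nM final. Cpd preinc 15 min RT; substrate 15 nM final, 5 min RT; AS bead mix 10 ug/ml final, 10 min RT. Signal loss = tyrosine-FITC cleavage. No-enzyme wells = max signal.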
BAZ2B inh = inhibitors of human BAZ2B bromodomain. AlphaScreen BAZ2B-H3K14Ac peptide displacement. Q9UIF8. Potency, µM (highest dose often 114 µM), for inactives: at the top dose activity change, negative = inhibition, usual class: inhibitors. 360,000 tested, 4.4% active; also: % is scaled to controls: 0 for no effect and ±100 for the full control effect; nearly all actives have a fitted effect of over 60% in size
Target sequence (Q9UIF8 whole entry, looked up): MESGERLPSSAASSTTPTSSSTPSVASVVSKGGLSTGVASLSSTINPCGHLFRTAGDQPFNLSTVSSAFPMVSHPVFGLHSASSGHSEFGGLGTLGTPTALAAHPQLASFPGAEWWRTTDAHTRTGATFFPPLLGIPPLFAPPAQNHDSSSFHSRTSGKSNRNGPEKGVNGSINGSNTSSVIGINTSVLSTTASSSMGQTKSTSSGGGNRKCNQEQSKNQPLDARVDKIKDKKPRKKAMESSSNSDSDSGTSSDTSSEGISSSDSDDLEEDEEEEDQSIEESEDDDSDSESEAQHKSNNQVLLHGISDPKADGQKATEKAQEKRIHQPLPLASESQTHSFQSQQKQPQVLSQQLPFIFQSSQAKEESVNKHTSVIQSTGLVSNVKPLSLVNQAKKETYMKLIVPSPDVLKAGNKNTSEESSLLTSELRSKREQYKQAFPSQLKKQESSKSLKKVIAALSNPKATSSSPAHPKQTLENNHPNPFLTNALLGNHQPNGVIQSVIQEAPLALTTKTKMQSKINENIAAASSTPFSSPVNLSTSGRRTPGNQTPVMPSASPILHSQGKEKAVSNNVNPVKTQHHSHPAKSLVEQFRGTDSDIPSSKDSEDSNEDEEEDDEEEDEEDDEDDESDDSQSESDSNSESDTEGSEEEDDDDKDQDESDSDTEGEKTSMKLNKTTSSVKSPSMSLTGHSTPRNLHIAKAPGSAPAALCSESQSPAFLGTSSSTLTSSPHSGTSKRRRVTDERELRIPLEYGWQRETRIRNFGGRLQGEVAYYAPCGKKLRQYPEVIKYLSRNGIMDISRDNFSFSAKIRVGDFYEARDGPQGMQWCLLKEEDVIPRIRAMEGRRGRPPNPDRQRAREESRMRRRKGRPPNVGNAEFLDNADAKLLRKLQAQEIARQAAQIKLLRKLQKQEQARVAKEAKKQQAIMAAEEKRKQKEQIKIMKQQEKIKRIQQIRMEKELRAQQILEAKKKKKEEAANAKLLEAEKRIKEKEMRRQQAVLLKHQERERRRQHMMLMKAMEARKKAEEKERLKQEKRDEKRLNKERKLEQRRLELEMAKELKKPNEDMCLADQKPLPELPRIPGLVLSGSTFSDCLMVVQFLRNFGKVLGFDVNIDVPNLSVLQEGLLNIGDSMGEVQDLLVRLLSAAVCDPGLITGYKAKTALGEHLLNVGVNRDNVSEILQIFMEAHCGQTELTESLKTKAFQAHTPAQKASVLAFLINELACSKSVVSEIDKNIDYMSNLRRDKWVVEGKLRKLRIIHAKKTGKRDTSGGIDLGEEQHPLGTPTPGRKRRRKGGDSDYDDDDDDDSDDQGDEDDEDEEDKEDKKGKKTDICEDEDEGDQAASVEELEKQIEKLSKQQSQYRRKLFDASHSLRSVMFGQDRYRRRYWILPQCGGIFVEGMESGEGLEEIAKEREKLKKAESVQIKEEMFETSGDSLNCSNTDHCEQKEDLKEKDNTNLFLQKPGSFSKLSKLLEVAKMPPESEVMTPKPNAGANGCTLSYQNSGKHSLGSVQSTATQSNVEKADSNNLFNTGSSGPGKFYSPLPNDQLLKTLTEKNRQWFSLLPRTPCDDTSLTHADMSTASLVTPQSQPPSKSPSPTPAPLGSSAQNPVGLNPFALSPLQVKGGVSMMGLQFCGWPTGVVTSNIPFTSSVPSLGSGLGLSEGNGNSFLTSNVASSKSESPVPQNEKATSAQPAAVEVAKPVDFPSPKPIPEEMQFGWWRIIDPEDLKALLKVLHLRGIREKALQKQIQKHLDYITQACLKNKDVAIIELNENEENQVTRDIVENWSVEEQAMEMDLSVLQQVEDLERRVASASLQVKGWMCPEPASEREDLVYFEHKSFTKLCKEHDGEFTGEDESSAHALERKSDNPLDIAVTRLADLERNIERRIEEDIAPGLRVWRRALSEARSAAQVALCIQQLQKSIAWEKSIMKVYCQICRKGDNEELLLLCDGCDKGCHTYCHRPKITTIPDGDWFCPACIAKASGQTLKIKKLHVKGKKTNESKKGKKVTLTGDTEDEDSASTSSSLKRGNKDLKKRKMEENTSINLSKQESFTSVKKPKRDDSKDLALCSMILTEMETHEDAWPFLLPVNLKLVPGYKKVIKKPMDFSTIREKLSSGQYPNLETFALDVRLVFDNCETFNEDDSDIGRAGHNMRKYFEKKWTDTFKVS
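Inhibition is scored as reduced AlphaScreen emission. The BAZ2B/b-H3(5-23)K14Ac complex (50 nM each) in PBS pH 7.4, 0.01% Tween-20 meets compound (up to 110 uM) for 30 min at RT before bead addition.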
JMJD2A Tudor = blocks the human JMJD2A Tudor domain. AID 504339. 390,000 tested, 4.4% active. Potency, µM (series often up to 114 µM), without a hit: at the highest dose activity change, negative = inhibition, usual class: inhibitors. O75164. AlphaScreen JMJD2A-Tudor / H3K4me3 peptide binding; also: % is scaled to controls: 0 for no effect and ±100 for the full control effect; nearly all actives have a fitted effect of over 50% in size
HP1b chromo inh = inhibitors of HP1-beta chromodomain binding to methylated histone tails; P83916; AlphaScreen HP1-beta / biotin-H3K9me3 peptide binding; Potency, µM (highest dose often 114 µM), without a hit: at the top dose activity change, negative = inhibition, actives largely listed as inhibitors; 390,000 tested, 0.56% active; AID 540317; also: nearly all actives have a fitted effect of over 70% in size
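AlphaScreen: HP1-beta (50 nM) preformed 30 min with biotin-H3(1-18)K9me3 peptide (50 nM) in PBS pH 7.4, 0.01% Tween-20. Compound added for 30 min at RT, then streptavidin donor/nickel chelate acceptor beads (10 ug/mL) for 30 min.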
Sfp inh = inhibitors of Bacillus subtilis Sfp phosphopantetheinyl transferase | Q9F4F7 | Biochemical Sfp PPTase activity, qHTS | 310,000 tested, 3.5% active | Potency, µM, without a hit: largest response in the series, negative = inhibition, most hits filed as inhibitors | AID 1490;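 also: the enzyme is Sfp with the accession as filed and its product quenches rhodamine fluorescence; 0% = enzyme reaction without inhibitor and -100% = no enzyme wells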
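Step 1, compound plus 15 nM Sfp-PPTase, 15 min, room temperature. Step 2, add rhodamine-CoA (5 uM) and BHQ-2-YbbR (12.5 uM). Step 3, read 525/598 nm fluorescence at 0 and 30 min.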
* marks the source's active call; other numbers are inactive results; u = inconclusive; x = no result shown; ! = repeats disagree; [ ] = another dose, or the depositor's remark. Rows were chosen to be rich in hits. Some 12% of all compounds tested hit in one or more screens of this group. Calls follow the shape of the dose curve; as a rule, active = well fitted curve in the direction sought with a large enough effect; inconclusive = small, poorly fitted or top-dose-only effect, or another doubt; inactive = no such curve, though single readings can be large; an effect the other way counts as inactive or inconclusive. Potency is read from the fitted curve at half-maximal effect.

SMILES	G9a inh	TDP1 inh	BAZ2B inh	JMJD2A Tudor	HP1b chromo inh	Sfp inh
CC1CN(C(=O)CCNC(=O)c2ccc(Br)cc2)CC(C)O1 (centres undefined)	-5%[0.501 µM]	-1%	-1%	9%	16%	x
O=C1ON=C(c2ccccc2)/C1=C/c1cccnc1	45µM*	5%	-11%	-6%	21%	12%
C#CCSc1nsc(SCC#C)c1C#N	-21%[12.7 µM]	-8%	-39%	56µM*	u	-28%
CC(=O)Oc1cc(OC(C)=O)c2c(=O)cc(-c3ccc(OC(C)=O)c(OC(C)=O)c3)oc2c1	x	13%	x	x	x	2%
Cc1ccc(OCCN2CCCC2)cc1	22µM*	4%	-39%	18µM*	u	4%
Cc1nc([N+](=O)[O-])cn1-c1nc2ccccn2c1[N+](=O)[O-]	14%	9%	3%	30%	69%	15%
CCN(CC)CCN(CC(=O)N(C1CCCCC1)C1CCCCC1)C(=O)c1cccnc1	50µM*	3%	u	-9%	36%	-23%
C=C(C)C(=O)Nc1cccc(C2=NOC3(C2)C[C@@H](C(N)=O)N(C(=O)/C=C/C=C/C)C3)c1 (some centres undefined)	u	35µM*	2µM*	3.2µM*	u	32µM*
C/C(=N\N(c1ccccc1)c1ccccc1)c1ccc(N)cc1	x	x	x	22µM*	u	x
COc1ccc(S(=O)(=O)n2oc(=O)cc2-c2ccccc2)cc1OC	u	x	56µM*	35µM*	4%	-25%
Cc1ccc(Cl)cc1N1CCN(S(=O)(=O)c2ccc3c(c2)CCN3C(=O)C2CCC2)CC1	-5%[59 µM]	2%	x	-6%	45%	x
O=C(c1c(F)cccc1F)N1CCN(CCOc2ccccc2)CC1	15%	x	-2%	-23%	7%	6%
COc1ccc2[nH]cc(CCNc3ccnc(-c4ccc(N(C)C)cc4)n3)c2c1	3%[0.501 µM]	x	x	x	x	u
C=C(Cl)COc1ccc2c(CCC)cc(=O)oc2c1	19%[12.7 µM]	89µM*	52%	104%	209%	-25%
COc1ccc(C(=O)COC(=O)c2cccnc2Cl)c(OC)c1	-29%	-5%	50µM*	-29%	6%	7%
COc1ccccc1/C=C/C=N/n1c(-c2n[nH]c3c2CCC3)n[nH]c1=S	1.4µM*	4%	-26%	35µM*	u	22µM*
O=C(c1ccc(NC(=S)NCc2ccc(Cl)cc2)cc1)N1CCCCC1	-5%	5%	-5%	-7%	39%	13%
COCCNc1nc(-c2ccccc2Cl)nc2ccccc12	16%[0.501 µM]	x	x	x	x	14%
CN(C(=O)CSc1nnc(-c2cccs2)o1)C1CCS(=O)(=O)C1 (centres undefined)	0%	3%	-1%	-9%	38%	-11%
CCc1nn(CC(=O)NC2CC2)c(=O)c2cc3ccccc3n12	26%[59 µM]	2%	27%	0%	64%	x
CC(C)Cn1c(=O)c2ccccc2n2c(-c3ccc(Br)cc3)nnc12	-47%[59 µM]	9%	-33%	u	-13%	x
COC(=O)/C(Cc1cc(Br)c(OC)c(Br)c1O)=N/O	x	7%	x	x	x	7%
Cc1ccc(N=Cc2cc(Cc3ccccc3Cl)cc([N+](=O)[O-])c2O)c(O)c1	32µM*	11%	25µM*	14µM*	u	50µM*
COC(=O)c1ccc(NC(=O)CN2CCN(CC#N)CC2)cc1	10µM*	x	40µM*	2.2µM*	50µM*	u
COc1ccc(OC)c(NC(=O)C2CCN(C(=O)C3CC(=O)N(c4ccc(C)cc4)C3)CC2)c1 (centres undefined)	u	x	-22%	8%	10%	13%
SMILES	G9a inh	TDP1 inh	BAZ2B inh	JMJD2A Tudor	HP1b chromo inh	Sfp inh
O=C(COc1ccccc1[N+](=O)[O-])N/N=C/c1ccc(O)c([N+](=O)[O-])c1	50µM*	9%	-20%	-20%	u	-4%
CCOC(=O)CC(=O)CSc1nc2ccccc2c(=O)n1CCc1ccccc1	63%[59 µM]	-7%	-5%	25%	35%	x
COc1cccc(C=Nc2cc(C)cc(C)c2)c1O	20%[59 µM]	1%	-10%	0%[57.1 µM]	24%	11%
O=C(C1CCCN(S(=O)(=O)c2ccc(Br)s2)C1)N1CCN(c2ccccc2F)CC1 (centres undefined)	u	2%	-8%	-6%	15%	x
CN(C)c1ccc(C=Nc2ccccc2C(N)=O)cc1	18µM*	-12%	x	-28%	6%	6%
C(=NN1CCCCCC1)c1ccccc1	x	x	x	u	-33%	x
CC(C)Cn1c(=O)c2sccc2n2c(CCCC(=O)NCCc3ccccc3)nnc12	7%[59 µM]	-3%	-20%	3%	31%	x
COc1ccc(-c2nc(N)n(C(=O)c3ccccc3)n2)cc1	-26%	5%	-21%	-4%	34%	5%
Cc1ccc(S(=O)(=O)N2[C@@H](c3ccccc3F)C(C(=O)O)=CC[C@H]2c2ccc3c(c2)OCO3)cc1	5%[2.33 µM]	1%	2%	-4%	31%	x
NC(=O)C[C@@H](N)C(=O)O	37%[59 µM]	1%	x	x	x	3%
COC(=O)c1ccc(-c2ccc(C3C4C=CCC(C)C4C(=O)N3Cc3ccccc3)c(F)c2)cc1 (centres undefined)	x	3%	x	-17%	38%	u
COc1cccc(CC(=O)Nc2cccc3ccccc23)c1	-1%[59 µM]	0%	-1%	-13%	-4%	8%
COC(=O)c1c(NC(=O)CSc2ncn[nH]2)sc(C)c1C	4µM*	x	1%	-12%	15%	x
CCNC(=O)c1ccc(NS(=O)(=O)c2ccc3[nH]c(=O)[nH]c3c2)cc1	14%	5%	-13%	-9%	24%	22%
COC(=O)c1ccc(NCc2c(O)ccc(O)c2Br)cc1Cl	x	x	x	3.5µM*	10µM*	x
CCCN(CC(=O)Nc1ccccc1C)C(=O)c1ccc2ccccc2n1	-46%	-12%	-16%	0%	38%	x
COc1ccccc1C(=O)Nc1ccc(N2CCCCC2)cc1	50µM*	4%	u	56µM*	u	13%
N#C/C(=C(/O)CCl)c1nc(-c2ccccc2)cs1	x	2%	u	-36%	-7%	-15%
CCN(CC)C(=O)C1CCN(Cc2ccc(OCc3ccccc3)c(OC)c2)CC1	50µM*	x	56µM*	11µM*	u	-6%
Cc1ccc(-c2nnn(CC(=O)N(c3ccccc3)C(C(=O)NCC3CCCO3)c3cccs3)n2)o1 (centres undefined)	-28%	-5%	-8%	u	u	11%
CCOC(=O)c1ccc(S(=O)(=O)n2c(CN3CCCCC3)nc3ccccc32)cc1	50µM*	6%	-32%	-14%	37%	5%
